“And” between values parts separate entries of the source, which are not always exact repeats. Identical values can stand only once. Records with an inconclusive call do not appear. A call without a number means that no potency is given here. The source holds several records for some structures; these can differ, active in one and inactive in another. The source made the active and inactive calls. Calls follow the shape of the dose curve; as a rule, active = well fitted curve in the direction sought with a large enough effect; inconclusive = small, poorly fitted or top-dose-only effect, or another doubt; inactive = no such curve, though single readings can be large; an effect the other way counts as inactive or inconclusive.
Assays:
[1] = target: Guanine nucleotide-binding protein G(i) subunit alpha-1 (Homo sapiens) (UniProt P63096); experiment: qHTS Assay for Inhibitors of RGS12 GoLoco Motif Activity (Green Fluorophore) (AID 879);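 also: negative values mean loss of peptide binding seen as reduced polarization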
Procedure, shortened: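 Fluorescence polarization assay: 50 nM Gαi1 with 10 nM FITC-labeled RGS12 GoLoco peptide in 10 mM Tris pH 7.5, 150 mM NaCl, 0.1 mM GDP, 0.05% NP40, 10 min at room temperature with compound.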

[2] = target: Cytochrome P450 2C9 (Homo sapiens) (UniProt P11712); experiment: qHTS Assay for Inhibitors and Substrates of Cytochrome P450 2C9 (AID 883); also: nearly all actives have a fitted effect of over 60% in size
Procedure, shortened: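 CYP2C9 deoxyluciferin hydroxylation, 37C, 60 min with NADPH regeneration; 10nM enzyme, 100uM Luciferin-H (KM). Glo detection reagent stopped reaction; luminescence normalized to sulphaphenazole (57uM) full inhibition.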

[3] = Cellular Toxicity (caspase-3) Renal Proximal Tubule (AID 667);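 also: cells exposed to compound for 16 hours at 37 °C before detection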
Procedure, shortened: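 Primary rat proximal tubule cells, 1000/well, 5 h plating at 37 °C, then compound 16 h at 37 °C. Caspase-Glo 3/7 reagent, 1 h RT, luminescence. Normalized to DMSO (basal) and 10 uM staurosporine (100%); Hill-fit AC50.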

[4] = target: Cytochrome P450 3A4 (Homo sapiens) (UniProt P08684); experiment: qHTS Assay for Activators of Cytochrome P450 3A4 (AID 885); also: nearly all actives have a fitted effect of over 65% in size
Procedure, shortened: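 Quantitative HTS format: compounds preincubated with 20nM human CYP3A4 and Luciferin-PPXE substrate at KM, reaction started by NADPH regeneration, stopped after 60 min, luciferase luminescence read 20 min later.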

[5] = target: Cytochrome P450 3A4 (Homo sapiens) (UniProt P08684); experiment: qHTS Assay for Inhibitors and Substrates of Cytochrome P450 3A4 (AID 884); also: nearly all actives have a fitted effect of over 50% in size; also: potency is read from the fitted curve at half-maximal effect
Procedure, shortened: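 20 nM human CYP3A4 with 25 uM Luciferin-PPXE (at KM) in 200 mM KPO4, preincubated 10 min with compound; NADPH regeneration started a 60 min RT reaction. Luciferin detected by luminescence, normalized to 57 uM ketoconazole as full inhibition.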

[6] = Confirmation and Secondary Assay for Modulators of Hemoglobin Beta Chain Splicing at IVS2 654 locus (AID 910);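 also: per-well total GFP intensity by laser scanning cytometry after 2-day treatment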;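 also: potency is read from the fitted curve at half-maximal effect; potency of activators that raise GFP signal by restoring correct splicing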
Procedure, shortened: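 HeLa cells stably carrying EGFP interrupted by mutant beta-globin IVS2-654 intron (CMV-driven) were treated with compound for 2 days at 37C; corrected splicing was scored as total peak GFP intensity per well (488 nm excitation, 500-520 nm emission).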

[7] = target: Cytochrome P450 2D6 (Homo sapiens) (UniProt P10635); experiment: qHTS Assay for Inhibitors and Substrates of Cytochrome P450 2D6 (AID 891);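 also: luciferin methyl ether substrate demethylated by CYP2D6 with NADPH regeneration; nearly all actives have a fitted effect of over 60% in size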
Procedure, shortened: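 Human CYP2D6 (5 nM) with 30 uM Luciferin-ME EGE (at Km) in 100 mM KPO4, compound preincubated 10 min, then NADPH regeneration system for 60 min at room temperature. Luciferin read by luminescence; normalized to 1.43 uM quinidine.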

[8] = target: Cytochrome P450 2C19 (Homo sapiens) (UniProt P33261); experiment: qHTS Assay for Inhibitors and Substrates of Cytochrome P450 2C19 (AID 899); also: nearly all actives have a fitted effect of over 60% in size
Procedure, shortened: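 In 50mM KPO4, the reaction held 5nM enzyme and KM-level (10uM) Luciferin-H EGE; it ran 60 min at 37C after NADPH regeneration and a 10 min compound preincubation. Luminescence values were scaled to 57uM ketoconazole as complete inhibition.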

Chain of Guanine nucleotide-binding protein G(i) subunit alpha-1 (Homo sapiens) (P63096 whole entry, looked up): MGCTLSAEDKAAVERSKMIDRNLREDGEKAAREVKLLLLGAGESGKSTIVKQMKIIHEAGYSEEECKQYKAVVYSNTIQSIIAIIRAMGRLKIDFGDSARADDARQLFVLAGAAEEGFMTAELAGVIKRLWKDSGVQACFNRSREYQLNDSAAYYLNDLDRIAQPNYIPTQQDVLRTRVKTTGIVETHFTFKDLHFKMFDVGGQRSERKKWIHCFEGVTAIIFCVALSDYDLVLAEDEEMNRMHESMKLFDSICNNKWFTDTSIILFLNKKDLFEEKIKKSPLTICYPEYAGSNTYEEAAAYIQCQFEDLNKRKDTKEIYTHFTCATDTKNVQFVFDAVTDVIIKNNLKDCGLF
Chain of Cytochrome P450 3A4 (Homo sapiens) (P08684 whole entry, looked up): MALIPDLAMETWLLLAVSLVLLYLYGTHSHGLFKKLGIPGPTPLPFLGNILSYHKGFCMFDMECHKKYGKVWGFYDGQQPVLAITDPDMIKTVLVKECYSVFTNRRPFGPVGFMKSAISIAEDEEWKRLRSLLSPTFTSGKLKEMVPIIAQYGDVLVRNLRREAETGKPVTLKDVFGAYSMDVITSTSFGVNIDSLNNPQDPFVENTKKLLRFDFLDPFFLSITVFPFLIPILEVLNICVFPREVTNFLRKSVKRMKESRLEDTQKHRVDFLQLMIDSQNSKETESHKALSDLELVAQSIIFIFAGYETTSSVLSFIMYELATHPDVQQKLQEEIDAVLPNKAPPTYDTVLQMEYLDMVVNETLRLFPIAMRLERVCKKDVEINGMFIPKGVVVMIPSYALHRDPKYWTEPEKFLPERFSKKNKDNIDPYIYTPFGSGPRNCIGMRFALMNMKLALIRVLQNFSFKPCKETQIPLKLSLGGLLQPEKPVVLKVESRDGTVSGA
Chain of Cytochrome P450 2C9 (Homo sapiens) (P11712 whole entry, looked up): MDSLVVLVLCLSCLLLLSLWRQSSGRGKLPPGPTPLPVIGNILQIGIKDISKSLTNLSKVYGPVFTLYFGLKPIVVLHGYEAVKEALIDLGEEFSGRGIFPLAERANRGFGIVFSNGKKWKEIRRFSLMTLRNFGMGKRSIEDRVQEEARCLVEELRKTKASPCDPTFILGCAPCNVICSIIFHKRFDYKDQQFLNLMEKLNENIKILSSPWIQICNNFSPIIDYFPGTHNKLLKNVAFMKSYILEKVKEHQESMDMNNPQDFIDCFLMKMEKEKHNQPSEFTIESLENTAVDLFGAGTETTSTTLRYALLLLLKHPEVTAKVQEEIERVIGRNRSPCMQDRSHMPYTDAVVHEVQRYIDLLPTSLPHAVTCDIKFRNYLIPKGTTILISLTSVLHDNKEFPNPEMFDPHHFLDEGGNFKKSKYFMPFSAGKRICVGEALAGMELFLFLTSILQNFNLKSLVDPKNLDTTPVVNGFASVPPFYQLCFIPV
Chain of Cytochrome P450 2C19 (Homo sapiens) (P33261 whole entry, looked up): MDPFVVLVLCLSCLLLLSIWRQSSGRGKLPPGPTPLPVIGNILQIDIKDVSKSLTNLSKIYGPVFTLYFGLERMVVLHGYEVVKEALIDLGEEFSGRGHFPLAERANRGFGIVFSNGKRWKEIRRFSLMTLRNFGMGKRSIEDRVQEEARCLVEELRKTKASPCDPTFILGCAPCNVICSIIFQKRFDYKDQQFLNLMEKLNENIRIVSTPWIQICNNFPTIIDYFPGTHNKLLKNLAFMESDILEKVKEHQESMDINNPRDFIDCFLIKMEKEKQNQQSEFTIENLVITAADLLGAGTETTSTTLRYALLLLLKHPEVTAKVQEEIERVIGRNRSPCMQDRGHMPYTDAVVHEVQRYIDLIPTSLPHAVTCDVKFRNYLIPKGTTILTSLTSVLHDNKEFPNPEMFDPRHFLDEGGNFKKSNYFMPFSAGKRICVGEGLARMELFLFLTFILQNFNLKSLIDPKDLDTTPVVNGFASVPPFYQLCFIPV
Chain of Cytochrome P450 2D6 (Homo sapiens) (P10635 whole entry, looked up): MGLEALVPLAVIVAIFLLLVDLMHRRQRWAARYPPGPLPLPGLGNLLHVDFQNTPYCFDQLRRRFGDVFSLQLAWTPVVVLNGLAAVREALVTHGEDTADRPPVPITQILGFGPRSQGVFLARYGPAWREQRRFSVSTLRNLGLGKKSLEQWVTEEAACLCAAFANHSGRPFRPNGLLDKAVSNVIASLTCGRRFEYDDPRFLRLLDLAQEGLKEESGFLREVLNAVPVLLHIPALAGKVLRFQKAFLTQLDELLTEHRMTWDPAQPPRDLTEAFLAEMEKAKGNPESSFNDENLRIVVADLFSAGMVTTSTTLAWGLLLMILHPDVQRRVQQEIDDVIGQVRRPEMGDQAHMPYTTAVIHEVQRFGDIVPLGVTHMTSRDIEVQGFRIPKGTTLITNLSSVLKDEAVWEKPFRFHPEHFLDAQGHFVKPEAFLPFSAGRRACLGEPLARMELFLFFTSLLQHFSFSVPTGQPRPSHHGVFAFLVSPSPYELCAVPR

For `Clc1cnc(Oc2ccc(Oc3ncc(Cl)cc3Cl)cc2)c(Cl)c1`, the outcome [1] was “inactive” and the Potency [2] was “inactive”.
With `Nc1ccc(Cl)cc1N` the outcome [3] was “inactive” and the outcome [4] was “inactive”.
For `Cc1cc(O)ccc1Cl`, the outcome [3] was “inactive”, the Potency [5] was “inactive” and the Potency [6] was “inactive”.
With `O=C(O)C(Cl)Cl` the outcome [3] was “inactive” and the Potency [5] was “inactive”.
With `CCOCCOC(C)=O` the outcome [3] was “inactive” and the Potency [5] was “inactive”.
In the case of `O=S(=O)(c1ccc(Cl)cc1)c1ccc(Cl)cc1`, the outcome [3] is reported as “inactive” and the outcome [4] is reported as “inactive”.
For `O=[N+]([O-])c1c(Cl)c(Cl)cc(Cl)c1Cl`, the outcome [3] was “inactive” and the Potency [5] was “inactive”.
With `CC[C@@]1(O)C(=O)OCc2c1cc1n(c2=O)Cc2cc3ccccc3nc2-1` the outcome [1] was “inactive”, the Potency [2] was “inactive” and the Potency [5] was 6.31 µM (active) and inactive. The outcome [4] was “inactive”, the Potency [7] was “inactive” and the Potency [8] was “inactive”. For the same compound, the Potency [6] was “inactive and 1 µM (active)”.
For `CC(=O)[O][Hg][c]1ccccc1`, the outcome [3] was “inactive” and the Potency [6] was “inactive”.
In the case of `c1ccc(CCCN2CCN(CCOC(c3ccccc3)c3ccccc3)CC2)cc1`, the outcome [1] is reported as “inactive”.
In the case of `CCOP(=O)(NC(C)C)Oc1ccc(SC)c(C)c1` (configuration not stated), the outcome [3] is reported as “inactive” and the outcome [4] is reported as “inactive”.
In the case of `OCCCBr`, the outcome [3] is reported as “inactive” and the Potency [5] is reported as “inactive”.
For `Nc1ccc([N+](=O)[O-])cc1`, the outcome [3] was “inactive” and the Potency [5] was “inactive”.
For `C=CC(=O)NCNC(=O)C=C`, the outcome [3] was “inactive” and the Potency [5] was “inactive”.
For `c1cc2ccc3cccc4ccc(c1)c2c34`, the outcome [3] was “inactive” and the outcome [4] was “inactive”.
In the case of `CN(C)[C@@H]1C(=O)C(C(N)=O)=C(O)[C@@]2(O)C(=O)C3=C(O)c4c(O)cccc4[C@@](C)(O)[C@H]3[C@H](O)[C@@H]12`, the outcome [3] is reported as “inactive” and the Potency [5] is reported as “inactive”.

Source: PubChem BioAssay (NCATS)
